Rows were chosen to be rich in hits. Some 3.4% of all compounds tested hit in one or more screens of this group.
TEAD-YAP inh: TEAD-YAP interaction inhibition, primary screen, TEAD-YAP interaction inhibitor project, luminescence, HEK-TIYL cells; TEAD-Gal4/YAP UAS-luciferase luminescence; inhibition, % at 9.12 µM; hit rate 1.4% among 640,000; in the data active = inhibition above about 32%;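 note: 0% = median of test compound wells and 100% = reference inhibitor wells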
GPR151 ag: activators of human GPR151, primary screen, cell-based, PathHunter beta-arrestin, luminescence | hit rate 1% among 650,000 | PathHunter beta-arrestin GPR151 cells | activation, % at 11.2 µM | AID 1508602, 2020; in the data active = activation above about 4.9%;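 note: 0% = median of compound wells and 100% = cells with positive control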
Target sequence (Q8TDV0 whole entry, looked up): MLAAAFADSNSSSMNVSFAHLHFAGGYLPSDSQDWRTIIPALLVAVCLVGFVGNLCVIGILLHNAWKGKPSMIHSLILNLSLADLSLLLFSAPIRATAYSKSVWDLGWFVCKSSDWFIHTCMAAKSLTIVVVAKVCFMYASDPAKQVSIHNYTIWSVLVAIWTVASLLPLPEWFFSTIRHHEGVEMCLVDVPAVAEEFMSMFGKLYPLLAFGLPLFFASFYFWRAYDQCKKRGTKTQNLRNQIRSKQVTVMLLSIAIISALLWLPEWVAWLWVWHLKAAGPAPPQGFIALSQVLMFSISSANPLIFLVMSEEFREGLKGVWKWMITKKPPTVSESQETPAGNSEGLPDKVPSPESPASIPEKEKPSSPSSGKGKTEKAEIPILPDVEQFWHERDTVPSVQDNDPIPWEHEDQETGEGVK
FBW7 activator: FBW7 E3 ligase activators, primary screen, biochemical, AlphaScreen, human; AlphaScreen FBW7–phospho-cyclin E peptide binding, activator screen; hit rate 0.13% among 650,000; normalized activity (activation), % at 26.1 µM; F-box/WD repeat-containing protein 7 (Homo sapiens), Q969H0; in the data active = normalized activity above about 1.9%;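 note: purified mutant Fbw7 with reduced substrate affinity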
MITF primary: MITF inhibitors, primary screen, biochemical, AlphaScreen, human | Microphthalmia-associated transcription factor (Homo sapiens), O75030 | AID 1259374, 2018 | hit rate 0.91% among 650,000 | AlphaScreen MITF homodimerization, bead proximity signal | inhibition, % at 2.6 µM; in the data active = inhibition above about 50%;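 note: 0% = vehicle wells with protein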
GPR151 conf act: GPR151 activators, triplicate retest, confirmation, cell-based, PathHunter beta-arrestin, luminescence; 6,700 tested, under 10 active; shares compounds with GPR151 ag; GPR151 PathHunter beta-arrestin cells, 90 min; % of EA-reagent control over plate median; AID 1508609, 2020; activation, % at 11.2 µM;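 active = mean percent activation across replicates above the confirmation screen cutoff of 4.91%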
GPR119 ag: GPR119 activators in beta-arrestin cells, counter-screen for GPR151 activator project, cell-based, PathHunter beta-arrestin, luminescence, triplicate | shares compounds with GPR151 ag | 90 min; 0 = compound-well median, 100 = enzyme-acceptor control | activation, % at 11.2 µM | hit rate 0.3% among 6,700 | AID 1508611, 2020;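 active = mean percent activation in the counterscreen above 29.09%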;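 note: counterscreen on off-target GPR119 to flag nonselective hits from the GPR151 activator screen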
An asterisk follows results filed as active; x = no result given.

SMILES	TEAD-YAP inh	GPR151 ag	FBW7 activator	MITF primary	GPR151 conf act	GPR119 ag
CC(=O)N1CCc2cc(Br)cc(S(=O)(=O)NC3CCCc4ccccc43)c21 (centres undefined)	-10.7	5.1*	0.2	13.2	0.1	10.8
COc1cc(NC(=O)c2cccc(-n3ncc4cc(Nc5ccccc5Cl)ccc43)c2)cc(OC)c1OC	23.4	-0.8	0.2	-4.3	x	x
Cc1nc(Nc2c(F)cccc2F)c2cc(C)sc2n1	-23.7	-0.2	0.1	24.3	x	x
CCC(C)NC(=O)COC(=O)c1cc2ccccc2cc1O (centres undefined)	6.3	0.6	0.0	-2.0	x	x
Cn1nccc1Nc1nc(C(=O)NCc2cccnc2)cs1	-2.9	5.3*	0.0	-2.4	-1.0	-13.3
CCN(CC)c1ccc(NC(=O)C2CC3CCCN3C23C(=O)Nc2ccccc23)c(C)c1 (centres undefined)	-2.1	5.4*	0.2	-3.1	0.2	4.9
C/C(=N\Nc1nnc2c(n1)[nH]c1c(C)cccc12)c1ccc(C)o1	27.6	2.4	0.0	-3.3	x	x
CC(=O)c1ccc(OCc2cc(C(=O)NC(C)CCn3cccn3)no2)cc1 (centres undefined)	-49.2	6.3*	-0.1	9.4	0.8	-3.0
Cc1ccc(S(=O)(=O)NC(C)C(=O)Nc2cccc(C(F)(F)F)c2)cc1 (centres undefined)	14.1	6.0*	0.0	7.5	0.1	0.3
CCN(Cc1ccco1)C(=O)Cn1nc2c(C)cc3ccccc3n2c1=O	-5.6	0.3	0.1	-3.5	x	x
COc1cc(NC(=O)c2cccc([N+](=O)[O-])c2C)ccc1NC(=O)c1ccco1	-19.6	0.8	-0.1	7.5	x	x
O=C(N[C@H]1C[C@H]2C(=O)N[C@@H](COCc3ccccc3)C(=O)N2C1)c1ccccc1	-4.4	0.2	0.1	-8.8	x	x
CCc1nnc(NC(=O)CN2CCC(O)(c3ccccc3OC)CC2)s1	1.4	6.5*	-0.1	2.6	0.8	6.8
O=C(NCc1cccnc1)c1ccnc(Nc2nccc3ccccc23)c1	0.7	-0.8	0.0	-3.9	x	x
COc1cccc(-c2nc(C=Nc3cccc(C(F)(F)F)c3)c(O)o2)c1	-6.5	2.7	-0.1	-9.4	x	x
CCS(=O)(=O)N1CCC(NC(=O)c2cccc(C)c2)CC1	6.5	-0.9	-0.2	4.4	x	x
COc1ccc(N2C(=O)NC(=O)/C(=C\c3ccc(O)c([N+](=O)[O-])c3)C2=O)cc1	3.1	5.8*	0.1	22.0	-0.5	-5.3
CCOC(=O)C1=C(O)/C(=C/c2ccncc2)SC1=Nc1ccc([N+](=O)[O-])cc1	-5.0	-0.5	-0.1	10.4	x	x
CC1=NC2(CCN(S(C)(=O)=O)CC2)N=C1c1ccccc1	-5.1	0.1	-0.8	0.3	x	x
Fc1cccc(F)c1Nc1ccc(Br)cn1	0.2	-0.8	-0.4	10.7	x	x
O=C(NCc1ccncc1)c1cn(Cc2ccc(F)cc2)nn1	-4.0	1.3	0.1	0.1	x	x
CCNc1nc(NC(C)(C)C)nc(Oc2ccc(=O)[nH]n2)n1	9.2	5.1*	-0.3	-6.6	0.5	-3.8
O=C(c1ccccc1I)n1cccn1	8.6	0.0	0.2	0.1	x	x
COc1cccc2cc3c(=O)n(-c4ccccc4)nc-3oc12	12.6	10.4*	0.1	6.8	0.6	0.9
CC(=O)c1cc(C#N)c(SCCC(C)C)nc1C	-9.9	7.9*	-0.1	-12.2	-0.7	1.0
CCOc1ccc(/C=C2\SC(=S)N(C(C)C(=O)O)C2=O)cc1 (centres undefined)	-8.5	11.2*	-0.2	-0.9	0.7	6.9
COc1cc(C)cc(CN2CCN(Cc3ccc4c(c3)OCO4)CC2)c1O	-11.2	5.3*	-0.1	-0.4	-0.4	7.3
Cc1ccc(-n2cc(-c3ccccc3[N+](=O)[O-])cn2)cc1	-60.4	-1.2	0.5	31.7	x	x

Source: PubChem BioAssay
